{"source": "PubChem BioAssay (NCATS)", "key": {"[1]": {"test": "qHTS profiling for inhibitors of Plasmodium falciparum proliferation (AID 504749); also: nearly all actives have a fitted effect of over 60% in size", "conditions": "P. falciparum in erythrocytes, SYBR Green DNA, 72 h", "summary_of_the_method": "(§1)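 Quantitative HTS: compounds pinned into medium, infected erythrocytes added (0.3% parasitemia, 2.5% hematocrit), 72 h culture at 37 C under 5% CO2. Saponin/Triton lysis with SYBR Green I, overnight RT, then fluorescence read.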"}, "3D7": {"tested_on": "3D7", "test": "qHTS profiling for inhibitors of Plasmodium falciparum proliferation (AID 504749)", "conditions": "P. falciparum in erythrocytes, SYBR Green DNA, 72 h; series mostly up to 28.7 µM", "summary_of_the_method": "as §1"}, "7G8": {"tested_on": "7G8", "test": "qHTS profiling for inhibitors of Plasmodium falciparum proliferation (AID 504749)", "conditions": "P. falciparum in erythrocytes, SYBR Green DNA, 72 h; series mostly up to 28.7 µM", "summary_of_the_method": "as §1"}, "AA1029": {"tested_on": "AA1029", "test": "qHTS profiling for inhibitors of Plasmodium falciparum proliferation (AID 504749)", "conditions": "P. falciparum in erythrocytes, SYBR Green DNA, 72 h; series mostly up to 28.7 µM", "summary_of_the_method": "as §1"}, "AS120": {"tested_on": "AS120", "test": "qHTS profiling for inhibitors of Plasmodium falciparum proliferation (AID 504749)", "conditions": "P. falciparum in erythrocytes, SYBR Green DNA, 72 h; series mostly up to 28.7 µM", "summary_of_the_method": "as §1"}, "ATS189": {"tested_on": "ATS189", "test": "qHTS profiling for inhibitors of Plasmodium falciparum proliferation (AID 504749)", "conditions": "P. falciparum in erythrocytes, SYBR Green DNA, 72 h; series mostly up to 28.7 µM", "summary_of_the_method": "as §1"}, "ATS95": {"tested_on": "ATS95", "test": "qHTS profiling for inhibitors of Plasmodium falciparum proliferation (AID 504749)", "conditions": "P. falciparum in erythrocytes, SYBR Green DNA, 72 h; series mostly up to 28.7 µM", "summary_of_the_method": "as §1"}, "C2A": {"tested_on": "C2A", "test": "qHTS profiling for inhibitors of Plasmodium falciparum proliferation (AID 504749)", "conditions": "P. falciparum in erythrocytes, SYBR Green DNA, 72 h; series mostly up to 28.7 µM", "summary_of_the_method": "as §1"}, "CP185": {"tested_on": "CP185", "test": "qHTS profiling for inhibitors of Plasmodium falciparum proliferation (AID 504749)", "conditions": "P. falciparum in erythrocytes, SYBR Green DNA, 72 h; series mostly up to 28.7 µM", "summary_of_the_method": "as §1"}, "[2]": {"conditions": "at 28.7 µM (top of the series), parasite line A"}, "[3]": {"conditions": "at 28.7 µM (top of the series), parasite line B"}, "[4]": {"conditions": "at 12.8 µM (top of the series), parasite line A"}, "[5]": {"conditions": "at 12.8 µM (top of the series), parasite line B"}}, "note": "Records with an inconclusive call do not appear. A call without a number means that no potency is given here. A number with no mark means an inactive call. Calls of active or inactive are those of the source. Calls follow the shape of the dose curve; as a rule, active = well fitted inhibition curve with a large enough effect; inconclusive = small, poorly fitted or top-dose-only effect; inactive = flat fitted curve, though single readings scatter. Potency is read from the fitted curve at half-maximal effect."}
{"smiles": "CCCCN(CCCC)CCC(O)c1cc2c(Cl)cc(Cl)cc2c2cc(C(F)(F)F)ccc12", "note": "(configuration not stated)", "values": [{"measurement": "Potency", "setting": "[1]; parasite line A", "result": "7.9 nM (active)"}, {"measurement": "Potency", "setting": "[1]; parasite line B", "result": "5.6 nM (active)"}, {"measurement": "Potency", "setting": "3D7", "result": "3.2 nM (active)"}, {"measurement": "Potency", "setting": "7G8", "result": "0.0011 µM (active)"}, {"measurement": "Potency", "setting": "AA1029", "result": "0.0063 µM (active)"}, {"measurement": "Potency", "setting": "AS120", "result": "5.6 nM (active)"}, {"measurement": "Potency", "setting": "ATS189", "result": "5.6 nM (active)"}, {"measurement": "Potency", "setting": "ATS95", "result": "7.9 nM (active)"}, {"measurement": "Potency", "setting": "C2A", "result": "25.1 nM (active)"}, {"measurement": "Potency", "setting": "CP185", "result": "28.2 nM (active)"}]}
{"smiles": "CCCc1cc(=O)[nH]c(=S)[nH]1", "values": [{"measurement": "activity, negative = inhibition", "setting": "[1]; [2]", "result": 3.45, "unit": "%"}, {"measurement": "activity, negative = inhibition", "setting": "[1]; [3]", "result": 5.92, "unit": "%"}, {"measurement": "Potency", "setting": "3D7", "result": "inactive"}, {"measurement": "Potency", "setting": "7G8", "result": "inactive"}, {"measurement": "Potency", "setting": "AA1029", "result": "inactive"}, {"measurement": "Potency", "setting": "AS120", "result": "inactive"}, {"measurement": "Potency", "setting": "ATS189", "result": "inactive"}, {"measurement": "Potency", "setting": "ATS95", "result": "inactive"}, {"measurement": "Potency", "setting": "C2A", "result": "inactive"}, {"measurement": "Potency", "setting": "CP185", "result": "inactive"}]}
{"smiles": "CC1(C)CCC(C)(C)c2cc(NC(=O)c3ccc(C(=O)O)cc3)ccc21", "values": [{"measurement": "activity, negative = inhibition", "setting": "[1]; [2]", "result": -1.01, "unit": "%"}, {"measurement": "activity, negative = inhibition", "setting": "[1]; [3]", "result": -5.09, "unit": "%"}, {"measurement": "Potency", "setting": "3D7", "result": "inactive"}, {"measurement": "Potency", "setting": "AA1029", "result": "inactive"}, {"measurement": "Potency", "setting": "AS120", "result": "inactive"}, {"measurement": "Potency", "setting": "ATS189", "result": "inactive"}, {"measurement": "Potency", "setting": "ATS95", "result": "inactive"}, {"measurement": "Potency", "setting": "C2A", "result": "inactive"}, {"measurement": "Potency", "setting": "CP185", "result": "inactive"}]}
{"smiles": "Cc1cc(=O)c2c(O)c3c(O)cc(=O)c4c3c3c(cc(O)c1c23)C(C)(C)C=4O", "values": [{"measurement": "Potency", "setting": "[1]; parasite line A", "result": "2510 nM (active)"}, {"measurement": "Potency", "setting": "[1]; parasite line B", "result": "1000 nM (active)"}, {"measurement": "Potency", "setting": "3D7", "result": "1580 nM (active)"}, {"measurement": "Potency", "setting": "AA1029", "result": "1.78 µM (active)"}, {"measurement": "Potency", "setting": "AS120", "result": "1780 nM (active)"}, {"measurement": "Potency", "setting": "ATS189", "result": "1410 nM (active)"}, {"measurement": "Potency", "setting": "ATS95", "result": "2000 nM (active)"}, {"measurement": "Potency", "setting": "C2A", "result": "1580 nM (active)"}, {"measurement": "Potency", "setting": "CP185", "result": "1580 nM (active)"}]}
{"smiles": "Cc1cc(=O)oc2cc(O)ccc12", "values": [{"measurement": "Potency", "setting": "7G8", "result": "inactive"}, {"measurement": "Potency", "setting": "AA1029", "result": "inactive"}, {"measurement": "Potency", "setting": "ATS95", "result": "inactive"}]}
{"smiles": "O=C(O)c1cn(-c2ccc(F)cc2)c2cc(N3CCNCC3)c(F)cc2c1=O", "values": [{"measurement": "activity, negative = inhibition", "setting": "[1]; [2]", "result": -18.3, "unit": "%"}, {"measurement": "activity, negative = inhibition", "setting": "[1]; [3]", "result": -17.6, "unit": "%"}, {"measurement": "Potency", "setting": "3D7", "result": "inactive"}, {"measurement": "Potency", "setting": "AS120", "result": "inactive"}, {"measurement": "Potency", "setting": "ATS189", "result": "inactive"}, {"measurement": "Potency", "setting": "C2A", "result": "inactive"}]}
{"smiles": "Cc1cc2cc3c(C)cc(=O)oc3c(C)c2o1", "values": [{"measurement": "activity, negative = inhibition", "setting": "[1]; [4]", "result": 2, "unit": "%"}, {"measurement": "activity, negative = inhibition", "setting": "[1]; [5]", "result": 12.4, "unit": "%"}, {"measurement": "Potency", "setting": "3D7", "result": "inactive"}, {"measurement": "Potency", "setting": "7G8", "result": "inactive"}, {"measurement": "Potency", "setting": "AA1029", "result": "inactive"}, {"measurement": "Potency", "setting": "AS120", "result": "inactive"}, {"measurement": "Potency", "setting": "ATS189", "result": "inactive"}, {"measurement": "Potency", "setting": "ATS95", "result": "inactive"}, {"measurement": "Potency", "setting": "C2A", "result": "inactive"}, {"measurement": "Potency", "setting": "CP185", "result": "inactive"}]}
{"smiles": "O=C(O)c1cccc(-c2noc(-c3ccccc3F)n2)c1", "values": [{"measurement": "activity, negative = inhibition", "setting": "[1]; [2]", "result": -1.01, "unit": "%"}, {"measurement": "activity, negative = inhibition", "setting": "[1]; [3]", "result": 10.4, "unit": "%"}, {"measurement": "Potency", "setting": "3D7", "result": "inactive"}, {"measurement": "Potency", "setting": "7G8", "result": "inactive"}, {"measurement": "Potency", "setting": "AA1029", "result": "inactive"}, {"measurement": "Potency", "setting": "AS120", "result": "inactive"}, {"measurement": "Potency", "setting": "ATS189", "result": "inactive"}, {"measurement": "Potency", "setting": "ATS95", "result": "inactive"}, {"measurement": "Potency", "setting": "C2A", "result": "inactive"}, {"measurement": "Potency", "setting": "CP185", "result": "inactive"}]}
{"smiles": "CCC[C@@H]1C[C@@H](C(=O)N[C@@H]([C@H]2O[C@H](SC)[C@H](O)[C@@H](O)[C@H]2O)[C@@H](C)O)N(C)C1", "values": [{"measurement": "Potency", "setting": "ATS189", "result": "inactive"}]}
{"smiles": "N=C(N=C(N)N)N1CCOCC1", "values": [{"measurement": "activity, negative = inhibition", "setting": "[1]; [4]", "result": -9.52, "unit": "%"}, {"measurement": "activity, negative = inhibition", "setting": "[1]; [5]", "result": 11.1, "unit": "%"}, {"measurement": "Potency", "setting": "3D7", "result": "inactive"}, {"measurement": "Potency", "setting": "7G8", "result": "inactive"}, {"measurement": "Potency", "setting": "AA1029", "result": "inactive"}, {"measurement": "Potency", "setting": "ATS189", "result": "inactive"}, {"measurement": "Potency", "setting": "ATS95", "result": "inactive"}, {"measurement": "Potency", "setting": "C2A", "result": "inactive"}, {"measurement": "Potency", "setting": "CP185", "result": "inactive"}]}
{"smiles": "CN1CCC(=C2c3ccccc3CCc3sccc32)CC1", "values": [{"measurement": "activity, negative = inhibition", "setting": "[1]; [2]", "result": -27.4, "unit": "%"}, {"measurement": "activity, negative = inhibition", "setting": "[1]; [3]", "result": -20.6, "unit": "%"}, {"measurement": "Potency", "setting": "3D7", "result": "inactive"}, {"measurement": "Potency", "setting": "7G8", "result": "11.2 µM (active)"}, {"measurement": "Potency", "setting": "AA1029", "result": "6.31 µM (active)"}, {"measurement": "Potency", "setting": "C2A", "result": "inactive"}]}
{"smiles": "O=C1c2ccccc2-c2n[nH]c3cccc1c23", "values": [{"measurement": "activity, negative = inhibition", "setting": "[1]; [2]", "result": -18.5, "unit": "%"}, {"measurement": "activity, negative = inhibition", "setting": "[1]; [3]", "result": -1.75, "unit": "%"}, {"measurement": "Potency", "setting": "3D7", "result": "inactive"}, {"measurement": "Potency", "setting": "AA1029", "result": "inactive"}, {"measurement": "Potency", "setting": "AS120", "result": "inactive"}, {"measurement": "Potency", "setting": "ATS189", "result": "inactive"}, {"measurement": "Potency", "setting": "ATS95", "result": "inactive"}, {"measurement": "Potency", "setting": "C2A", "result": "inactive"}, {"measurement": "Potency", "setting": "CP185", "result": "inactive"}]}
